In general, AC50 refers to the concentration giving half of the maximal activity seen.

The structures appear in SMILES notation. Calls of active or inactive are those of the source. The calls were made as follows: active = hit-call score of the fitted dose curve at least 0.9, where 1 is the maximum; inactive = score below 0.9.

The experiment deals with human TRKA Receptor Tyrosine Kinase, NTRK1 (gene 4914) (UniProt P04629). Briefly: ERF_FR_ENZ_hNTRK1: Eurofins (ERF) Enzymatic Radiometric [Km ATP] KinaseProfiler LeadHunter Assay for human TRKA Receptor Tyrosine Kinase. As for the experimental part: ERF_FR_ENZ_hNTRK1 is a biochemical, single-readout assay that uses extracted gene-proteins in a cell-free assay. Measurements were taken 0.16 hour after chemical dosing in a 96-well plate. See TRKA Human RTK Kinase Enzymatic LANCE Assay [Km ATP], Cerep.ERF_FR_ENZ_hNTRK1 is an assay component calculated from the ERF_FR_ENZ_hNTRK1 assay. It is designed to measure enzyme activity using a type of enzyme reporter as detected by fluorescence intensity with LANCE technology.Data from the assay component ERF_FR_ENZ_hNTRK1 was analyzed at the assay endpoint, ERF_FR_ENZ_hNTRK1, in the positive analysis fitting direction relative to DMSO as the negative control and baseline of activity. Using a type of enzyme reporter, loss-of-signal activity can be used to understand changes in enzymatic activity as they relate to gene NTRK1. To generalize the intended target to other relatable targets, this assay endpoint is annotated to the kinase intended target family, where the subfamily is receptor tyrosine kinase.
Sequence of human TRKA Receptor Tyrosine Kinase, NTRK1 (gene 4914) (P04629 whole entry, looked up): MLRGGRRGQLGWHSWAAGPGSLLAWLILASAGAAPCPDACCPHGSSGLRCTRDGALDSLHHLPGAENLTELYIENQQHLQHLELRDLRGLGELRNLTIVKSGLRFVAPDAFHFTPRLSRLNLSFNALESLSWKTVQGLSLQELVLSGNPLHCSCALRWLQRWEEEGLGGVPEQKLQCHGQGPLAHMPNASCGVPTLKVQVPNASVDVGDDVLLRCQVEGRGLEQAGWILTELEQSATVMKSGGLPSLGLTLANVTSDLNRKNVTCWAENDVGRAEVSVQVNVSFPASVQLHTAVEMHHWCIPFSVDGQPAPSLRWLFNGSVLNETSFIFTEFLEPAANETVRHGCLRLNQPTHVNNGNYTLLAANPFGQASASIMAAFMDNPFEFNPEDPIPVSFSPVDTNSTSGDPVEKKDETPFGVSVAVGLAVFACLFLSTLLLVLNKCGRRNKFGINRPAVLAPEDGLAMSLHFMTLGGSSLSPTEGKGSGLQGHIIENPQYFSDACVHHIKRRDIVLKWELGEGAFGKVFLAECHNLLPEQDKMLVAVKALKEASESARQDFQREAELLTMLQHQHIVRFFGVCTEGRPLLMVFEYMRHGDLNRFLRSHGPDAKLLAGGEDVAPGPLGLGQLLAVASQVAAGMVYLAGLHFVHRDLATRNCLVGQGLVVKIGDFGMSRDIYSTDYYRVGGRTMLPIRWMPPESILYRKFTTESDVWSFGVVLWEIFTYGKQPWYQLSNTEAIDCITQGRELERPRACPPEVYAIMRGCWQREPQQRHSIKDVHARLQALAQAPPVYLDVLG
TrkA (h) is incubated with 8 mM MOPS pH 7.0, 0.2 mM EDTA, 250 uM […], 10 mM MgAcetate and [g- 33P]-ATP (specific activity and concentration as required). The reaction is initiated by the addition of the Mg/ATP mix. After incubation for 40 minutes at room temperature, the reaction is stopped by the addition of phosphoric acid to a concentration of 0.5%. An aliquot of the reaction is then spotted onto a filter and washed four times for 4 minutes in 0.425% phosphoric acid and once in methanol prior to drying and scintillation counting.Compound should be supplied in 100% DMSO.We require a stock solution at a concentration of at least 50x higher than the Final Assay Concentration of your cpd. A 10mM stock is also acceptable.When ordering fewer than 60 kinase assays, we need 120uL of 50x concentrated stock. For more than 60 assays, we need 420 uL of 50xcc stock. Please apply the conversion if you provide 10mM stock solution or compounds in powder form (pre-weighed is required) From 50 cpds supplied as solids, the TAT will be extended.
For the compound `COc1cc(CCC(=O)CC(=O)CCc2ccc(O)c(OC)c2)ccc1O`, the compound was classed as inactive. Same read-out and setting: for `O=C(/C=C/c1ccc(O)cc1)CC(=O)/C=C/c1ccc(O)cc1` the value was “inactive”. With `COc1cc(/C=C/C(=O)CC(=O)/C=C/c2ccc(O)c(OC)c2)ccc1O`, the half-maximal activity concentration (AC50) is 3.85 µM (active).
